# High-throughput results (PubChem)
# Rows were chosen to be rich in hits. Some 3.4% of all compounds tested hit in one or more screens of this group.
# Wnt bcat act – activators of Wnt/beta-catenin signaling; actives 1.2% (n = 300,000); Wnt/beta-catenin reporter cell assay, activator, plate reader; AID 743398; activation, % at 9.35 µM; in the data active = activation above about 30%, passing the limit was not always enough; inconclusive = no clear call, values can overlap the other calls;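 also: 0% = neutral control wells and 100% = positive control wells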
# MITF TRPM1 HTS – activators of MITF-driven TRPM1 promoter activity in SK-MEL-5 cells; SK-MEL-5 TRPM1-promoter luciferase, 24 h; % of positive control, neutral wells = 0; activation, % at 12.5 µM; actives 0.75% (n = 300,000); AID 588334;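 active = mean activation of at least 80% with every replicate also reaching 80%; inconclusive = mean reaches 80% but some replicate falls short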;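 also: 0% = neutral control wells and 100% = parthenolide positive control wells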
# Env fusion inh – inhibitors of HIV Env-mediated cell fusion; HeLa-JRFL Env/CEM21 cell fusion, luciferase; inhibition, % at 12.3 µM; actives 1.1% (n = 360,000);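 active = mean replicate inhibition score of at least 50 and every replicate individually at or above 50; inconclusive = only one of the two criteria met; inactive = mean below 50 and not all replicates reaching 50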;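 also: 0% = plate neutral controls and 100% = maraviroc near 300 nM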
# esBAF inh – SWI/SNF esBAF complex inhibition. mouse ES cells, Bmi1-luciferase knock-in reporter, 24 h; 100% = twice the neutral-well signal. reporter increase, % at 12.5 µM. actives 2% (n = 350,000); in the data active = activation above about 40%; inconclusive = no clear call, values can overlap the other calls;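 also: 0% = median of the plate's neutral control wells and 100% = double that signal; a rise in the Bmi1 reporter signal indicates esBAF inhibition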
# miR-122 sensor – miR-122 inhibition in Huh7 cells; activation (reporter increase), % at 12.5 µM; Huh7 miR-122 Renilla luciferase sensor, 48 h; neutral wells = 0, positive control = 100; actives 0.3% (n = 340,000);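 active = mean replicate activation score at least 90 and every replicate individually at or above 90; inconclusive = only one of the two criteria met; inactive = neither criterion met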;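 also: higher luciferase means less miR-122 activity so hits act as miR-122 inhibitors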
# Numbers without * were called inactive; u = inconclusive; x = no result shown; [ ] = dose if it differs, or a comment.
SMILES,Wnt bcat act,MITF TRPM1 HTS,Env fusion inh,esBAF inh,miR-122 sensor
Cc1cccc(Cn2cnc3c(nnn3Cc3ccc(Cl)cc3)c2=O)c1,x,-2.2,59.7*,x,-2.8
O=C(NC(=S)NCC1CCCO1)c1ccc(Cl)cc1 (configuration not stated),1.9,87.7*,-9.7,x,x
CC(C)c1nnc(NC(=O)C2CCCCC2)s1,11.2,x,-22.1,20.8,-4.3
C[C@@H]1CCCCO[C@@H](CN(C)Cc2ccc(C(F)(F)F)cc2)[C@H](C)CN([C@H](C)CO)C(=O)c2cc(NS(=O)(=O)c3ccccc3)ccc2O1,x,x,21.9[16.7 µM],-1.3,-7.6[16.7 µM]
S=C1NC2(CCCCCC2)NN1c1ccccc1,1.8,x,55.4*,x,x
CC[C@@]12C(=O)N(c3cccc(Br)c3)C(=O)N1[C@H](c1ccc(F)cc1)[C@@H]1C(=O)N(C3CCCCC3)C(=O)[C@@H]12,-1.0,-0.1,93.1*,-9.1,-7.5
Cc1ccc(S(=O)(=O)N[C@@H]2CC[C@@H](CC(=O)NCCN3CCCCC3)O[C@@H]2CO)cc1,x,x,-12.7[16.7 µM],-2.4,x
O=C(C[C@@H]1C=C[C@@H](NC(=O)Nc2ccc3c(c2)OCO3)[C@H](CO)O1)NCc1ccc(F)cc1,x,x,59.2*[16.7 µM],-4.5,x
CCCCn1c(Nc2ccccc2)nc2ccccc21,-1.2,-9.7,1.2,-7.4,43.5
Cc1nc(OCC(C)C)c2sc3nc4c(cc3c2n1)COC(C)(C)C4,51.6*,x,-87.1,x,8.8
C[C@H](CO)N1C[C@H](C)[C@H](CN(C)C)Oc2ccc(NC(=O)CCN3CCOCC3)cc2C1=O,x,x,x,-6.8,6.8[16.7 µM]
Cn1c2ccccc2c(=O)c2ccc(-c3ccc4c(c3)OCO4)cc21,41.2*,84.2*,-367.6,49.0*,5.2
C[C@H](CO)N1C[C@H](C)[C@H](CN(C)C(=O)Nc2ccc3c(c2)OCO3)Oc2c(NS(=O)(=O)c3ccccc3)cccc2C1=O,x,x,-26.9[16.7 µM],67.6*,-1.4[16.7 µM]
CCCNC(=O)Nc1ccc2c(c1)C(=O)N(C)C[C@@H](OC)[C@@H](C)CN(Cc1ccccn1)[C@H](C)CO2,x,x,14.7[16.7 µM],2.6,4.9[16.7 µM]
NC(=S)n1[nH]c(-c2ccc([N+](=O)[O-])cc2)c(N=Nc2cccc(Cl)c2)c1=O,-3.6,-30.3,57.1*,x,2.2
COc1ccc2cc(CCNC(=O)c3cc4ccccc4o3)c(=O)[nH]c2c1,0.7,-20.4,-7.9,x,-6.5
C[C@H](CO)N1C[C@H](C)[C@H](CN(C)S(=O)(=O)c2ccccc2)Oc2ccc(NC(=O)Cc3ccccc3)cc2CC1=O,x,x,92.2*[16.7 µM],0.0,16.0[16.7 µM]
Cc1ccc(NC(=O)C2CCN(S(=O)(=O)c3ccc(Cl)c(C(F)(F)F)c3)CC2)nc1,2.0,0.1,-0.5,14.3,-5.3
Cc1cc(C)c2c(N)c(C(=O)Nc3nccs3)sc2n1,39.3*,x,-49.7,-76.3,14.8
O=C(COc1ccccc1O)Nc1ccccc1Cl,x,47.9,-484.0,51.7*,0.8
Cc1ccc(NC(=O)c2cc(-c3cc(Cl)ccc3O)n[nH]2)cc1C,3.6,1.3,19.8,0.4,4.8
Nc1ccc(-c2nc3ccc(C(=O)O)cc3s2)cc1,-15.5,-113.2,69.2*,x,x
C[C@H](CO)N1C[C@H](C)[C@H](CN(C)C(=O)C2CCCCC2)Oc2ncc(C#CC(C)(C)O)cc2C1=O,x,x,-7.0[16.7 µM],2.1,0.1[16.7 µM]
O=C(C[C@H]1CC[C@H]2[C@@H](COC[C@@H](O)CN2C(=O)c2ccccc2)O1)Nc1ccccc1,x,x,x,3.0,-1.6[16.7 µM]
O=C(c1ccc(S(=O)(=O)Nc2ccc(F)cc2)cc1)N1CCN(C(=O)c2ccco2)CC1,x,-12.0,73.2*,21.3,6.7
CC(C)NC(=O)N[C@@H]1C=C[C@@H](CC(=O)NCCCN(C)C)O[C@H]1CO,x,x,10.0[16.7 µM],-0.6,-2.5[16.7 µM]
O=C(C[C@H]1CC[C@@H](NC(=O)c2cccc(F)c2)[C@H](CO)O1)Nc1nccs1,x,x,5.4[16.7 µM],0.5,x
CCN1CCc2nc(NC(=O)c3ccc4c(c3)OCCO4)sc2C1,21.9,x,-119.3,41.5*,1.9
Cc1cc(C(C)(C)C)ccc1OCCCCN1CCCC1,-6.8,-8.9,4.8,x,x
CCOC(=O)c1sc(NC(=O)CSc2nc3cccnc3n2C)nc1C,2.8,-2.3,38.8,-2.4,-2.5
